High-throughput results: PubChem, several laboratories
SENP7 inh: blocks the human protease SENP7. AID 434973. inhibition, % at 5 µM. 330,000 tested, 1.5% active. recombinant SENP7, Z-RLRGG-aminoluciferin luminescence, 40 min;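 active means inhibition above about 50% at the single test dose, limit read from the data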;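 further: plate controls were DMSO with enzyme for no effect and no enzyme buffer wells for full effect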
Platelet DG rel: platelet dense granule release activity; 300,000 tested, 0.22% active; human platelet-rich plasma, SFLLRN dense granule ATP release, luminescence; AID 1663; inhibition, %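 (compounds screened at 7.5 µM in platelet-rich plasma)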;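 active means mean replicate score, as percent of positive control, at or above 50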
SENP8 block-1: blocks human SENP8 cleavage of Nedd8 substrate; 360,000 tested, 0.64% active; Q96LD8; recombinant SENP8, Nedd8 substrate fluorescence; inhibition, % at 20 µM; in the data active means inhibition mostly above about 40%, no sharp cut-off; inactive means mostly below about 27%
Target sequence (Q96LD8 whole entry, looked up): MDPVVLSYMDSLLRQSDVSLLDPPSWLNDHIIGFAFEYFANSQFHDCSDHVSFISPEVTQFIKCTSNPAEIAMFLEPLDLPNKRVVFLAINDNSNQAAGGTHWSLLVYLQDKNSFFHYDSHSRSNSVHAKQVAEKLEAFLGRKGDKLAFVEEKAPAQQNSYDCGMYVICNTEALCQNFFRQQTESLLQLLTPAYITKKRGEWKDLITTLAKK
SENP8 block-2: SENP8 protease inhibition; Q96LD8; purified SENP8, Z-RLRGG-aminoluciferin cleavage, luminescence; inhibition, % at 10 µM; 330,000 tested, 1.2% active; in the data active means inhibition above about 50%
SENP6 block: blocks the human protease SENP6; Q9GZR1; Recombinant SENP6 catalytic domain, aminoluciferin luminescence; inhibition, % at 10 µM; 330,000 tested, 1.8% active; AID 2599;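 active means inhibition above about 50% at the single tested dose, limit read from the data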;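 further: plate controls were DMSO wells with enzyme for no effect and DMSO wells lacking enzyme for full effect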
HSP90 inh: blocks HSP90-mediated luciferase refolding in reticulocyte lysate; inhibition, % at 5.6 µM; 290,000 tested, 0.91% active; Rabbit reticulocyte lysate, luciferase refolding luminescence, 3 h;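 active means inhibition above the screen-wide mean plus 3 SD, computed separately per campaign, cut at about 16% in these data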;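 further: 0% = DMSO wells and 100% = 60 µM geldanamycin wells; inhibitors lower the luminescence because luciferase stays unfolded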
SENP8 confirm: confirmation of human SENP8 protease inhibitors; shares compounds with SENP7 inh; AID 488912; inhibition, % at 12.5 µM; 6,200 tested, 40% active; Recombinant SENP8, Z-RLRGG-aminoluciferin luminescence, 60 min;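 active means mean inhibition across replicates above about 50%, limit read from the data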
SENP6 confirm: human SENP6 inhibition, confirmed | shares compounds with SENP7 inh | recombinant SENP6, Z-RLRGG-aminoluciferin luminescence | inhibition, % at 12.5 µM | 6,200 tested, 58% active | AID 488915
SENP7 confirm: human SENP7 inhibition, confirmed | shares compounds with SENP7 inh | recombinant SENP7, Z-RLRGG-aminoluciferin luminescence, 40 min | 6,200 tested, 69% active | inhibition, % at 12.5 µM
Casp3 SENP sel: selectivity test for SENP inhibitors: human caspase-3 inhibition; shares compounds with SENP7 inh; purified caspase-3, Z-DEVD-aminoluciferin luminescence, 60 min; inhibition, % at 12.5 µM; 6,200 tested, 60% active;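 active means mean inhibition above about 50%, limit read from the data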;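 further: plate controls were enzyme with DMSO for no effect and wells without caspase-3 for full effect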
Target sequence (P42574 28-227 limits assumed): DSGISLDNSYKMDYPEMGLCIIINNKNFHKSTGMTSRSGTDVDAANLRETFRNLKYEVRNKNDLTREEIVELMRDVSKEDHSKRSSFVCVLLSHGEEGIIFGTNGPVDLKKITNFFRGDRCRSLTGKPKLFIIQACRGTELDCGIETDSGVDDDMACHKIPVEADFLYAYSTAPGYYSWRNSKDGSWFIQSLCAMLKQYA
SENP luc ctr: interferes with luciferase luminescence in SENP counter-screen | shares compounds with SENP7 inh | Pre-incubated SENP8/Z-RLRGG-aminoluciferin, luciferase luminescence interference | 6,200 tested, 39% active | AID 488919 | inhibition, % at 12.5 µM;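 active means mean inhibition above about 50% when retested at one dose, limit read from the data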;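 further: plate controls were DMSO wells with completed reaction for no effect and substrate without enzyme for full effect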
Active calls of the source: *. Rows were chosen to be rich in hits. Some 2.8% of all compounds tested hit in one or more screens of this group.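 How the source made its calls, unless noted: active means mean inhibition above about 50% in the one-dose retest (limit read from the data); inactive means the rest.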

`Cc1sc(NC(=O)c2ccc(Cl)s2)c(C(N)=O)c1C` gave SENP7 inh 52*, Platelet DG rel 7, SENP8 block-1 -50, SENP8 block-2 1, SENP6 block 60*, HSP90 inh 0, SENP8 confirm -2, SENP6 confirm -2, SENP7 confirm 5, Casp3 SENP sel 28 and SENP luc ctr 5.
`C#CCN(C[C@H]1[C@H](OC(=O)NCc2ccccc2F)[C@H](OC(=O)NCc2ccccc2F)C[C@@H](C(=O)OC)[C@H]1C(=O)OC)S(=O)(=O)c1ccc(C)cc1` gave SENP8 block-1 2.
COc1cc2c(cc1OC)CN(C(=O)C1CCCN(C(=O)c3ccc(Cl)cc3)C1)CC2 (stereo unspecified) was read as SENP7 inh -5, SENP8 block-1 -42, SENP8 block-2 -15 and SENP6 block -27.
`CC(=Nc1cccc(C)c1)c1sc2ccccc2c1O` gave SENP7 inh 38, Platelet DG rel -9, SENP8 block-1 -73, SENP8 block-2 44, SENP6 block 63*, HSP90 inh 1, SENP8 confirm 73*, SENP6 confirm 74*, SENP7 confirm 88*, Casp3 SENP sel 48 and SENP luc ctr 32.
`COC(=O)c1sc(NC(=O)c2ccco2)nc1C` gave SENP7 inh 28, Platelet DG rel 3, SENP8 block-1 -28, SENP8 block-2 22, SENP6 block 39 and HSP90 inh -3.
Screening NC(=O)C1CCN(CCS(=O)(=O)c2ccc(Cl)cc2)CC1 returned SENP7 inh -9, Platelet DG rel -2, SENP8 block-1 1, SENP8 block-2 4, SENP6 block 11 and HSP90 inh -2.
NNc1nc2sc3c(c2c(=O)n1Cc1ccccc1)CCC3 was read as SENP7 inh 3, Platelet DG rel 6, SENP8 block-1 6, SENP8 block-2 -1, SENP6 block 13 and HSP90 inh 4.
For CSc1ccccc1C(=O)Nc1ccc(C)c(C)c1 the results were SENP7 inh 68*, Platelet DG rel -1, SENP8 block-1 -2, SENP8 block-2 39, SENP6 block 65*, HSP90 inh 2, SENP8 confirm 54*, SENP6 confirm 52*, SENP7 confirm 84*, Casp3 SENP sel 74* and SENP luc ctr 70*.
`Cc1ccc(C(=O)N/N=C/c2ccc(-c3ccccc3[N+](=O)[O-])o2)cn1` gave SENP7 inh 30, Platelet DG rel -10, SENP8 block-1 2, SENP8 block-2 36, SENP6 block 65*, HSP90 inh 11, SENP8 confirm -24, SENP6 confirm -8, SENP7 confirm -8, Casp3 SENP sel -5 and SENP luc ctr -8.
CCN1C(=O)[C@H]2[C@H]3CN=C(SCC(=O)c4ccccc4)N3[C@@](C)(C(=O)OC)[C@H]2C1=O was read as SENP7 inh -3 and SENP8 block-1 12.
Screening COCC(=O)N1C[C@@H](C)[C@@H](OC)CN(C)C(=O)c2ccc(NC(=O)c3cnccn3)cc2OC[C@H]1C returned SENP8 block-1 19.
